FBPA Giardia inh = qHTS Assay for Inhibitors of Fructose-1,6-bisphosphate Aldolase from Giardia Lamblia; Potency, µM (series often up to 59.6 µM), actives largely listed as inhibitors; 290,000 compounds, 0.71% hits; AID 2451, 2010; A8B2U2; purified Giardia FBPA; also: nearly all actives have a fitted effect of over 55% in size
Target sequence (A8B2U2 whole entry, looked up): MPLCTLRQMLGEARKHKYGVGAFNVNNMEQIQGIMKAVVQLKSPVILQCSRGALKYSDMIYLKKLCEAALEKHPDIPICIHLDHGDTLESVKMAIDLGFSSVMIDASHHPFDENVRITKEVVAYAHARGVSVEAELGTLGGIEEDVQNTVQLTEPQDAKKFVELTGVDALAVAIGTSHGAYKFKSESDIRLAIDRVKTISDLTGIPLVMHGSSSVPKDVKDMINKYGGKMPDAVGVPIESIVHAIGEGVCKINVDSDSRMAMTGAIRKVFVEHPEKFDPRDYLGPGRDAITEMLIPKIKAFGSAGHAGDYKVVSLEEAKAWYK
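40 nM FBPA preincubated 10 min at RT with compound (up to 57.5 uM final), then substrate plus GAPDH/TPI/NAD/arsenate coupling and diaphorase/resazurin added. Fluorescence read after 20 min at RT, 525/598 nm.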
Pf growth 96h = Primary qHTS for delayed death inhibitors of the malarial parasite plastid, 96 hour incubation; P. falciparum luciferase reporter growth, 96 h; Potency, µM (series often up to 28.7 µM), hits mostly inhibitors; 320,000 compounds, 6.9% hits
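Infected RBCs, 2% Hct / 0.05% parasitemia final; luciferase-reporter P. falciparum; cpd 96 h, 37 C, 5% CO2; luciferase detection reagent; luminescence.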
Cycloheximide cs = Cycloheximide Counterscreen for Small Molecule Inhibitors of Shiga Toxin; 300,000 compounds, 12% hits; cell reporter, cycloheximide protein synthesis inhibition counterscreen; max response, %; AID 2314, 2010; in the data active = max response mostly above about 13%, no sharp cut-off; inactive = mostly below about 14%; also: read at 38.3 µM for the half of the compounds with a filed dose
NS1 function inh = qHTS Assay for Inhibitors of Influenza NS1 Protein Function | 270,000 compounds, 0.4% hits | AID 2326, 2010 | Potency, µM (titrated, usually from 46.1 µM); calls by dose curve; also: actives are rising curves; nearly all actives have a fitted effect of over 50% in size
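Growth recovery, yeast-based: influenza A NS1 expressed in S. cerevisiae causes slow growth, and suppressors are detected by OD600. The parent strain without NS1 is used as positive control.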
Shiga toxin inh = A qHTS for Small Molecule Inhibitors of Shiga Toxin; Vero cells, Shiga toxin protein synthesis inhibition reporter; inhibition, % at 38.7 µM; 290,000 compounds, 9.2% hits; AID 2315, 2010; in the data active = inhibition mostly above about 28%, no sharp cut-off; inactive = mostly below about 43%
Pf growth 48h = Primary qHTS for delayed death inhibitors of the malarial parasite plastid, 48 hour incubation. 310,000 compounds, 5.9% hits. P. falciparum luciferase growth in erythrocytes, 48 h. Potency, µM (titrated, usually from 28.7 µM), hits mostly inhibitors. AID 504832, 2011
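A one-generation exposure of luciferase-tagged malaria parasites in RPMI 1640/Albumax erythrocyte culture, 37 C and 5% CO2. Inhibition is inferred from decreased luminescence after adding detection reagent.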
Of the large screens only hits and unclear results are named; the others gave an inactive call. A selection: hits, their analogues and other compounds. The true share with any hit is near 21%. Unless noted, calls follow the shape of the dose curve; as a rule, active = well fitted curve in the direction sought with a large enough effect; inconclusive = small, poorly fitted or top-dose-only effect, or another doubt; inactive = no such curve, though single readings can be large; an effect the other way counts as inactive or inconclusive.

Cc1ccc(S(=O)(=O)NCc2ccc(C(=O)NCCN(Cc3ccccc3)C(C)C)cc2)cc1	Pf growth 96h inconclusive, Pf growth 48h inconclusive (no result: NS1 function inh)
CCN(CC)S(=O)(=O)c1ccc2nc(NC(=O)c3cccs3)sc2c1	Cycloheximide cs 48.0, Shiga toxin inh 64.8 (no result: Pf growth 96h)
O=C1CCc2cc(S(=O)(=O)NCCCC(=O)N3CCN(Cc4ccc5c(c4)OCO5)CC3)ccc2N1	Pf growth 96h 13µM (no result: NS1 function inh)
CC(=O)Nc1ccc(C(=O)CSc2nnc(-c3ccc(O)cc3)n2CC2CCCO2)cc1 (stereo not given)	none (no result: Pf growth 48h)
O=C(CNC(=O)c1cccs1)N/N=C/c1cccc(Cl)c1	Pf growth 96h inconclusive (no result: FBPA Giardia inh)
CCCCOc1ccc(C(=O)N2CCCC2)cc1	Cycloheximide cs 36, Shiga toxin inh 103 (no result: Pf growth 96h)
COc1ccc(-c2nnc3ccc(SCC(=O)Nc4nc5ccccc5s4)nn23)cc1OC	Pf growth 96h inconclusive, Pf growth 48h 8.3µM
O=C(Nc1cc(S(=O)(=O)N2CCOCC2)ccc1N1CCOCC1)c1cccc(S(=O)(=O)N2CCCCC2)c1	Pf growth 96h inconclusive, Pf growth 48h inconclusive
COc1cc(OC)c(NC(=O)C(=O)CC(=O)c2ccc(C)cc2C)cc1Cl	Pf growth 96h 3.3µM, Pf growth 48h inconclusive (no result: NS1 function inh)
CCOC(=O)N1C(=O)[C@](CC)(c2ccccc2)N1C(=O)OCC	Cycloheximide cs 19
COC(=O)CSc1nc2ccc(C)cc2[nH]1	none (no result: FBPA Giardia inh)
CC(C)c1ccc(C(C(=O)NC2CCCCC2)N(C(=O)c2csnn2)C2CC2)cc1 (stereo not given)	Pf growth 48h 13µM
Cc1ccc(S(=O)(=O)N2CCN(C(=O)CSc3ccccn3)CC2)c(C)c1	Pf growth 96h inconclusive (no result: FBPA Giardia inh, Cycloheximide cs, NS1 function inh, Shiga toxin inh)
O=C(NCCCn1ccnc1)/C(=C\c1ccc(Br)cc1)NC(=O)c1ccccc1F	Pf growth 96h inconclusive (no result: FBPA Giardia inh)
Cc1nnc(SCc2ccccc2CSc2nnc(C)s2)s1	Cycloheximide cs 49 (no result: NS1 function inh)
O=C(OCc1nnc(-c2ccccc2)o1)c1ccc(Br)o1	none (no result: FBPA Giardia inh, Cycloheximide cs, NS1 function inh, Shiga toxin inh)
C/C(CCN1CCCCc2nc(C)c(C)cc21)=N\O[C@@H](C)c1cc(-c2c(C)cc(C)cc2C)no1	none (no result: Pf growth 96h, Cycloheximide cs, NS1 function inh, Shiga toxin inh, Pf growth 48h)
O=C(CSCc1ccccc1)Nc1ccccc1C(=O)Nc1ccc(C(=O)O)cc1	Cycloheximide cs 13
CCOc1cccc(Nc2ccc([N+](=O)[O-])cn2)c1	Cycloheximide cs 29 (no result: Shiga toxin inh)
CN(CCC1CCOCC1)C(=O)CC1C(=O)NCCN1Cc1c(F)cccc1Cl (stereo not given)	Pf growth 96h inconclusive
CCOC(=O)c1ccc(-n2ncc(C(=O)OCC)c2N)cc1	Pf growth 96h inconclusive, Cycloheximide cs 21.3, NS1 function inh inconclusive
Cc1cccc(NC(=O)c2ccc(C3SCC(=O)N3CCc3ccccc3)cc2)c1C (stereo not given)	Pf growth 96h 8.3µM (no result: Pf growth 48h)
CN(C)Cc1cc(C(C)(C)C)c(O)c(C(C)(C)C)c1	Pf growth 96h 1.04µM
CCc1ncc(CO)n1Cc1cccc2ccccc12	none (no result: FBPA Giardia inh, Pf growth 96h, Cycloheximide cs, Shiga toxin inh, Pf growth 48h)
Cc1ccc(C)c(C(=O)COC(=O)c2ccc(C)c(S(=O)(=O)N3CCOCC3)c2)c1	Pf growth 48h inconclusive (no result: FBPA Giardia inh, Cycloheximide cs, NS1 function inh, Shiga toxin inh)
Cc1ccc(CNS(=O)(=O)c2ccc3c(c2)CCN3C(=O)CCCC(=O)O)cc1	none (no result: NS1 function inh)
CC(C)Cc1ccc(/C=C/C(=O)N2CCCCC2)cc1	Cycloheximide cs 43.5, Shiga toxin inh 67.4 (no result: NS1 function inh)
CCOc1ccc(Cl)cc1CNCCCSc1nc(C)cc(C)n1	FBPA Giardia inh inconclusive, Pf growth 48h inconclusive
Cc1ccc(C(=O)C(C)OC(=O)CCN2C(=O)C3C4C=CC(C5CC45)C3C2=O)cc1 (stereo not given)	none (no result: FBPA Giardia inh)
COc1ccc(CNC(=O)c2ccc(S(=O)(=O)N3CCOCC3)cc2)cc1	Pf growth 96h inconclusive (no result: FBPA Giardia inh, Cycloheximide cs, NS1 function inh, Shiga toxin inh)
C/C(CC(=O)Nc1cc(C)ccn1)=N\NC(=O)c1ccncc1	Cycloheximide cs 8.6
CCC(C)c1ccccc1NC(=O)COC(=O)c1ccc(N2CCCC2)c([N+](=O)[O-])c1 (stereo not given)	none
COc1ccc(Cl)cc1NC(=O)CCNC(=O)Cn1ccc2ccccc2c1=O	none
CCc1nc2ccccc2c(C(=O)OCC(=O)N(CCOC)c2c(N)n(Cc3ccccc3)c(=O)[nH]c2=O)c1C	Pf growth 96h inconclusive, Pf growth 48h 13µM (no result: FBPA Giardia inh, Cycloheximide cs, NS1 function inh, Shiga toxin inh)
CC1CCN(C(=O)CN(Cc2ccc(F)cc2)S(C)(=O)=O)CC1	none
CCCCn1c(N)c(N(Cc2ccccc2OC)C(=O)CCC(C)C)c(=O)[nH]c1=O	none (no result: FBPA Giardia inh)
Cc1nc(Nc2ccccc2Cl)sc1C(=O)Nc1ccccc1	Cycloheximide cs 18.9
COc1ccc(Cc2nc(-c3ccccc3)no2)cc1	Cycloheximide cs 35.9, Shiga toxin inh 41.8
O=C(Nc1ccc(NC(=O)C2CCCCC2)nc1)c1ccco1	Cycloheximide cs 52.5, Shiga toxin inh 66.2
CN1/C(=C\C(=O)CSc2nnc(N)s2)C(C)(C)c2ccccc21	none
O=C(Cc1ccc(O)cc1)NC1CCCCCC1	Cycloheximide cs 42.1, Shiga toxin inh 68.9
Cc1c(C(=O)Nc2ccncc2)oc2ccccc12	Cycloheximide cs 35 (no result: Pf growth 96h)
Cc1ccc(NC(=O)c2oc3ccccc3c2C)nc1	Cycloheximide cs 63, Shiga toxin inh 88
Cc1ccc(C2C=NN(c3ccccc3)C2=O)cc1 (stereo not given)	Pf growth 96h inconclusive, Cycloheximide cs 17.8, Shiga toxin inh 28.7, Pf growth 48h 6.57µM
COc1ccc(C(CNC(=O)c2ccc(-c3cccc(C(F)(F)F)c3)o2)N2CCOCC2)cc1 (stereo not given)	Pf growth 96h 1.5µM, Pf growth 48h 6.6µM (no result: FBPA Giardia inh, Cycloheximide cs, NS1 function inh, Shiga toxin inh)
O=C(NCc1ccccn1)Nc1ccc(Br)cc1	Pf growth 96h 1.7µM, Cycloheximide cs 12, Shiga toxin inh 29
CC1=NN(C(C#N)c2ccccc2C)C(c2ccccc2)C1 (stereo not given)	none
CC(C)(C)S(=O)(=O)c1cnc2c(-c3ccsc3)cnn2c1N	Cycloheximide cs 49 (no result: NS1 function inh)
CCOC(=O)c1c(C)[nH]c(C)c1C(=O)COC(=O)COc1ccc(Cl)c(C)c1	Pf growth 48h inconclusive (no result: FBPA Giardia inh, Cycloheximide cs, NS1 function inh, Shiga toxin inh)
Cc1c(C(=O)NCc2ccccc2)oc2ccc(S(=O)(=O)N3CCC4(CC3)OCCO4)cc12	NS1 function inh inconclusive, Pf growth 48h inconclusive
O=C(NC(=S)Nc1cccc([N+](=O)[O-])c1)C1CCCC1	Cycloheximide cs 34, Shiga toxin inh 52

Screening results as filed in PubChem.
